The panel holds about 83,000 compounds, 20% with a hit somewhere; the sample as a whole holds those more often.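 Single-concentration screen, 48 h exposure, 96-well plates. Endpoint: percent growth. Below 10 = active.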 Activity calls are given as the source filed them.

The test system of the test is CAKI-1 renal. In words: NCI-60 one-dose screen, 48 h (100 = growth as untreated, 0 = no growth, -100 = all killed). Conditions: 10 µM unless noted. The procedure: Growth inhibition of the CAKI-1 human tumor cell line is measured as a screen for anti-cancer activity. Cells are grown in 96 well plates and exposed to the test compound for 48 hours. Compounds are tested at a single concentration, which is 10^-5 M for most compounds. The reported endpoint is percent growth (GI% or GIPRCNT), where numbers from 0 - 100% represent growth inhibition, and numbers from -100% - 0 represent cell death. For example, a value of 40 represents 60% growth inhibition. A value of 0 means no net growth occurred over the course of the experiment. A value of -40 indicates 40% of cells at the beginning of the experiment died by the end of the experiment. A value of -100 means all cells are dead at the end of the experiment.
NCI-60 Human Tumor Cell Lines Screen was performed using the standard one-dose NCI protocol, which is described in more detail at https://dtp.cancer.gov/discovery_development/nci-60/default.htm.
Compounds with GIPRCNT values below 10 were considered active. Activity score was based on GIPRCNT using the following formula: […]
Score is 0 for GIPRCNT values of 100 or above, 50 for GIPRCNT values of 0, and 100 for GIPRCNT values of -100.
Take `C#CCOc1ccc2ncnc(Nc3cccc(NC(=O)CCl)c3)c2c1`: the growth was 81.2% (inactive).

As to `COc1ccc2cc(-c3ccc(-c4ccc(C(=N)N)s4)s3)ccc2c1`, the growth is 88.8% (inactive). For `COc1ccc(/C=C/C(=O)c2cc3c(N)c(C(=O)Nc4ccccc4C)sc3nc2C)cc1`, the growth was 23.3% (inactive). The value for `N/C(=N\c1nc2ccccc2s1)NC(=NC1CCCCC1)NC1CCCCC1` was 23.2% (inactive); that for `O=C1NC(=C(Cl)Cl)/C(=N/S(=O)(=O)NCCc2c[nH]c3ccccc23)N1` was 83.7% (inactive). The value for `Nc1c(C(=O)Nc2ccccn2)sc2nc3c(cc12)C(O)CCC3` (stereo not given) was 28.9% (inactive). The value for `Oc1c(CN2CCCC2)cc(COCc2ccccc2)c2cccnc12` was 10.5% (inactive); that for `COc1ccc(C2C3=C(COC3=O)N(CCO)c3cc4c(cc32)OCCO4)cc1OC` (stereo not given) was 49.5% (inactive). For `COc1ccc(/C=C/C(=O)c2cc3c(N)c(C(=O)Nc4ccc(OC)cc4)sc3nc2C)cc1`, the growth is 24.8% (inactive). The value for `O=C(O)CCCc1cnc2c3sccc3nc(SCc3c(Cl)cccc3Cl)n12` was 42.2% (inactive); that for `C#CC#CC#CC#CC#CC#CC#CC#CC[C@H]1OC[C@H](COC(=O)O[C@@H](C(=O)O[C@H]2C[C@@]3(O)[C@@H](OC(=O)c4ccccc4)[C@@H]4[C@]5(OC(C)=O)CO[C@@H]5C[C@H](O)[C@@]4(C)C(=O)[C@H](OC(C)=O)C(=C2C)C3(C)C)[C@@H](NC(=O)c2ccccc2)c2ccccc2)O1` was 77.1% (inactive); that for `COc1ccc(C2=NN(C(C)=O)C(c3ccc(Oc4ccnc5cc(Cl)ccc45)c(OC)c3)C2)cc1` (stereo not given) was 47.9% (inactive).

In the case of `COc1cc(C(=O)/C=C/c2c(-c3cccs3)nc3ccccn23)cc(OC)c1OC`, the growth is -5.58% (active). In the case of `COc1cc(Nc2ncccc2NC(=O)c2cn(Cc3cccc(Oc4ccccc4)c3)nn2)cc(OC)c1` it was 83.9% (inactive); in that of `COc1cccc(Nc2ccnc3[nH]c4ccc([N+](=O)[O-])cc4c23)c1`, 28.8% (inactive). Take `CCn1c2ccc(O)cc2c2c(C)c3c[n+](C(C)C)ccc3c(C)c21`: the growth was 89.8% (inactive).

On to `Cc1[nH]c(C(=O)Nc2cccc(OC3CCNCC3)c2)c(Cl)c1Cl`, for which the growth was 70.3% (inactive). In the case of `C/C(=N\O)C(=O)NCCCCCC(=O)Nc1ccccc1` it was 91.9% (inactive).

As to `Cc1nc2sc(C(=O)Nc3ccc(Cl)cc3)c(N)c2cc1C(O)c1ccccc1` (stereo not given), the growth was 47.5% (inactive). In the case of `COc1cc2c(cc1O)[C@@]1(C)[C@H](c3ccccc3Br)OC(=O)N1CC2` it was 92.5% (inactive). For `c1ccc(CCc2ccccc2-c2cc(-c3ccccc3)on2)cc1`, the growth is 92.2% (inactive). In the case of `CC(C)c1ccc(C(=O)Nc2sc3cc(O)ccc3c2C#N)cc1` it was 39.6% (inactive); in that of `CC(C(=O)O)n1c(O)c(C=Nc2cccnc2)sc1=S` (stereo not given), 79.7% (inactive).

Take `CC/C=C\C/C=C/C=C1/C(=O)C=C[C@@H]1C/C=C\CCCC(=O)OC`: the growth was 29.7% (inactive). In the case of `C=CCOC(=O)C1=C(C)NC(=O)NC1c1c(Cl)n(C)c2ccccc12` (stereo not given) it was 94.3% (inactive); in that of `COc1cc(N2C(=O)[C@H](c3ccccc3)C2c2ccc(SC)cc2)cc(OC)c1OC` (stereo not given in full), 21.3% (inactive); in that of `CCCCCCCCn1ccc2cc(NC(=O)Cn3cc(CN4CCOCC4)nn3)ccc21`, 83.9% (inactive).

Turning to `CN(C)Cc1ccc(C(=O)Nc2ccc3ncnc(Nc4ccc(Oc5cccc(F)c5)c(Cl)c4)c3c2)cc1`, the growth was -42.2% (active). In the case of `O=C(Nc1cccc(NC(=O)C2CCCCC2)c1)c1ccccn1` it was 94.9% (inactive); in that of `C=C1C(=O)O[C@H]2[C@H]1CC/C(COC(=O)/C=C\C(=O)NCc1ccc(Cn3c(=O)sn(-c4ccccc4)c3=O)cc1)=C\CC[C@@]1(C)O[C@@H]21`, 65.1% (inactive); in that of `COC(=O)Cc1nc(C#N)c(N(C)C)o1`, 97.2% (inactive). In the case of `CCC(CC)(N(CC(=O)O)CC(=O)O)C(CC)(CC)N(CC(=O)O)CC(=O)O` it was 98.4% (inactive); in that of `CN(C)c1ccc(-c2cc(-c3ccc(Nc4nc(Nc5ccc(Cl)cc5)nc(Nc5ccc(Cl)cc5)n4)cc3)nc(N)c2C#N)cc1`, 82.3% (inactive); in that of `CC(=O)c1c(Nc2ccc(F)c(F)c2F)[nH]c2c(F)cc(F)cc2c1=O`, -10.4% (active). In the case of `O=c1[nH]cnc2c1C(c1ccc(Br)cc1)c1sc3c(F)cccc3c1O2` (stereo not given) it was 82.1% (inactive); in that of `COc1cc(Nc2c3ccc(Cl)cc3nc3ccc(OC)cc23)c2ncccc2c1`, 32.2% (inactive). Regarding `CCOC(=O)c1c(C)nn(CC(O)c2ccccc2)c1NC(=O)Nc1cccc(F)c1` (stereo not given), the growth is 83.4% (inactive). The value for `Cn1cc(-c2nonc2-c2c[nH]c3ccccc23)c2ccccc21` was 20.4% (inactive).

Consider `O=C(CCCCl)NNc1nccc(Nc2ccc(S(=O)(=O)Nc3ccncc3)cc2)n1`, for which the growth was 93.9% (inactive).

`CCCCCCC(CCCC)COC(=O)c1ccc(Cl)cc1` (stereo not given): the growth is 100% (inactive).

(Values after PubChem BioAssay (NCI).)
